DAX1 inh-1 = blocks DAX1 repression of SF-1 activated StAR promoter; AID 652010; inhibition, % at 6.8 µM; HEK293T StAR-luciferase reporter, SF-1/DAX-1 repression relief; 370,000 tested, 1.1% active;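 active = inhibition above the mean over all tested compounds plus 3 SD, cut at about 3.6% in these data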;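 note: 0% = DAX-1 cells with DMSO and 100% = cells lacking DAX-1 with DMSO; higher inhibition means more luminescence from relief of DAX-1 repression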
hgDAF-12 ag = agonists of H. glycines DAF-12 nuclear receptor | 370,000 tested, 1.8% active | activation, % at 6.8 µM | AID 687014 | HEK293 GAL4-hgDAF12 UAS-luciferase reporter, agonist luminescence; normalized to butyrate control;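 active = activation above a cutoff set at the mean of all screened compounds plus 3 SD, cut at about 10% in these data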;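 note: 0% = DMSO wells and 100% = sodium butyrate wells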
SMARCA2 activ = increases SMARCA2 function in MMTV reporter cells; MG213 cells, MMTV-luciferase reporter, dexamethasone, overnight; activation, % at 9.1 µM; 370,000 tested, 1% active; AID 652017; in the data active = activation above about 7.8%;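 note: 0% = vehicle wells and 100% = reference activator wells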
DAX1 inh-2 = inhibits human nuclear receptor DAX1; HEK293 Gal4-DAX1 luciferase reporter, luminescence; inhibition, % at 6.75 µM; 340,000 tested, 0.99% active;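 active = inhibition above the mean over all tested compounds plus 3 SD, cut at about 4.2% in these data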;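 note: 0% = DAX1-transfected cells with DMSO and 100% = empty-vector control cells with DMSO; inhibition shows as a rise in luminescence from relieved DAX1 repression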
Target sequence (P51843 207-470 limits assumed): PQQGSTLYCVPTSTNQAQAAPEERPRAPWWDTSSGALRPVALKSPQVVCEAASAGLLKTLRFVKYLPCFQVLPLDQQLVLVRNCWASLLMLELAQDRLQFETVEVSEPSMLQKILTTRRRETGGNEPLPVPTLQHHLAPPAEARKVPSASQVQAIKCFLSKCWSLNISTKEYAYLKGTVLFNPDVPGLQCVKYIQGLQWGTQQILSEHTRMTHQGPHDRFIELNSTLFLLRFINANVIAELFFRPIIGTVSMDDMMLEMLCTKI
ssDAF12 agonist = S. stercoralis DAF-12 activation, primary screen; HEK293 ssDAF-12/GRIP1 lit1-tk-luc reporter, luminescence; % of 3 µM dafachronic acid response; activation, % at 6.8 µM; 370,000 tested, 1% active; AID 652126;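 active = activation above the mean over all tested compounds plus 3 SD, cut at about 0.9% in these data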;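 note: 0% = DMSO-only wells and 100% = 3 µM delta7-dafachronic acid wells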
hcDAF-12 act = H. contortus DAF-12 activation, primary screen; HEK293 hcDAF-12 lit1-tk-luc reporter, luminescence; 0% DMSO, 100% Δ7-dafachronic acid; activation, % at 6.8 µM; 370,000 tested, 1.4% active;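 active = activation above the mean of all tested compounds plus 3 SD, cut at about 5.5% in these data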;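 note: 100% = response to 3 µM Δ7-dafachronic acid high control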
Starred values were filed as active, the others as inactive. An excerpt weighted towards active compounds, which were near 4.8% of everything screened.

What do the screens show for `COc1ccc(/C=N/NC(=O)/C(=C/c2ccccc2)CCO)cc1`?
DAX1 inh-1: 0; hgDAF-12 ag: 1; SMARCA2 activ: 0; DAX1 inh-2: 1; ssDAF12 agonist: -1; hcDAF-12 act: 2

What do the screens show for `O=C(NCC1COc2ccccc2O1)c1ccc(-n2cncn2)c([N+](=O)[O-])c1` (stereo not given)?
DAX1 inh-1: 0; hgDAF-12 ag: 0; SMARCA2 activ: -2; DAX1 inh-2: 0; ssDAF12 agonist: 0; hcDAF-12 act: -2

How did CC(=O)c1c(C)nc2ccc(Br)cc2c1C(=O)O do in these assays?
DAX1 inh-1: 1; hgDAF-12 ag: 1; SMARCA2 activ: -1; DAX1 inh-2: 0; ssDAF12 agonist: -1; hcDAF-12 act: -1

What do the screens show for `O=[N+]([O-])c1ccc(COc2ccc(CN3CCCCC3)cc2)cc1`?
DAX1 inh-1: 2; hgDAF-12 ag: 8; SMARCA2 activ: 4; DAX1 inh-2: 0; ssDAF12 agonist: -1; hcDAF-12 act: 1

Results for Nc1nc(-c2cccc(F)c2)cs1 ?
DAX1 inh-1: 1; hgDAF-12 ag: 5; SMARCA2 activ: 3; DAX1 inh-2: 5.2*; ssDAF12 agonist: 0.9*; hcDAF-12 act: 3

Results for O=C(NCc1ccccc1)C(c1ccncc1)n1c(=O)c(-c2ccco2)nc2ccccc21 (stereo not given) ?
DAX1 inh-1: 1; hgDAF-12 ag: 2; SMARCA2 activ: 1; ssDAF12 agonist: -1; hcDAF-12 act: 0

How did Cn1ncc(Cl)c1C(=O)NCc1ccc2c(c1)OCO2 do in these assays?
DAX1 inh-1: -7; hgDAF-12 ag: -1; SMARCA2 activ: -1; DAX1 inh-2: -1; ssDAF12 agonist: -1; hcDAF-12 act: -2

How did CCOC(=O)c1sc2nc3c(cc2c1N)COC(C(C)C)C3 (stereo not given) do in these assays?
DAX1 inh-1: 2; hgDAF-12 ag: 3; SMARCA2 activ: 1; DAX1 inh-2: 4.3*; ssDAF12 agonist: -1; hcDAF-12 act: 0

Results for C/C=C(\C)CN1CCC(Oc2ccc(C(=O)NCc3ccccn3)cc2)CC1 ?
DAX1 inh-1: 1; hgDAF-12 ag: -2; SMARCA2 activ: -1; DAX1 inh-2: 0; ssDAF12 agonist: -1; hcDAF-12 act: 1

How did O=C(CSc1nnc(NC(=O)c2c(F)cccc2F)s1)NCc1ccco1 do in these assays?
DAX1 inh-1: 1; hgDAF-12 ag: 0; SMARCA2 activ: -2; DAX1 inh-2: 1; ssDAF12 agonist: -1; hcDAF-12 act: -1

How did Cc1sc2ncn(CC(=O)N(C)C3CCCCC3)c(=O)c2c1C do in these assays?
DAX1 inh-1: 0; hgDAF-12 ag: -3; SMARCA2 activ: -3; DAX1 inh-2: -1; ssDAF12 agonist: 0; hcDAF-12 act: -1

What do the screens show for `O=C(NC(=S)N1CCCc2ccccc21)c1ccc([N+](=O)[O-])cc1`?
DAX1 inh-1: 0; hgDAF-12 ag: 1; SMARCA2 activ: 0; DAX1 inh-2: -1; ssDAF12 agonist: 0; hcDAF-12 act: 5.6*

What do the screens show for `Cc1cc(OCC(=O)NC(C)C)cc(C)c1Br`?
DAX1 inh-1: 0; hgDAF-12 ag: -2; SMARCA2 activ: 1; DAX1 inh-2: 4.4*; ssDAF12 agonist: -1; hcDAF-12 act: -1

How did O=C(N/N=C/c1ccc(OC2CSC2)cc1)c1ccccc1 do in these assays?
DAX1 inh-1: 4.2*; hgDAF-12 ag: 5; SMARCA2 activ: 6; DAX1 inh-2: 2; ssDAF12 agonist: 0; hcDAF-12 act: 2

Results for Cc1nc2cc3ccccc3cc2s1 ?
DAX1 inh-1: 0; hgDAF-12 ag: 1; SMARCA2 activ: 0; DAX1 inh-2: 4; ssDAF12 agonist: -1; hcDAF-12 act: -1

Results for CCCN(CCC)CCNC(=O)c1cc2c(=O)n(C)c3ccccc3c2n1C ?
DAX1 inh-1: 3; hgDAF-12 ag: 3; SMARCA2 activ: 0; DAX1 inh-2: 5.7*; ssDAF12 agonist: -1; hcDAF-12 act: 2

Results for COc1cc(/C=N/NC(=O)c2ccoc2C)ccc1O ?
DAX1 inh-1: 1; hgDAF-12 ag: 10*; SMARCA2 activ: 2; DAX1 inh-2: 3; ssDAF12 agonist: 0; hcDAF-12 act: 2

How did CC(Oc1cccc2c1OC(C)(C)C2)C(=O)O (stereo not given) do in these assays?
DAX1 inh-1: 0; hgDAF-12 ag: -1; SMARCA2 activ: -1; DAX1 inh-2: 2; ssDAF12 agonist: -1; hcDAF-12 act: -1

Results for Cc1ccc(S(=O)(=O)NCC2CCC(C(=O)N3CCN(C)CC3)CC2)cc1 (stereo not given) ?
DAX1 inh-1: 0; hgDAF-12 ag: -2; SMARCA2 activ: 0; DAX1 inh-2: 0; ssDAF12 agonist: -1; hcDAF-12 act: 0

Results for Cn1c(CNC(=O)CNS(=O)(=O)c2ccccc2)cc(=O)n(C)c1=O ?
DAX1 inh-1: 3.8*; hgDAF-12 ag: 1; SMARCA2 activ: -2; DAX1 inh-2: 1; ssDAF12 agonist: -1; hcDAF-12 act: 1

Results for Clc1ccccc1OCc1nnc(-c2ccccc2)o1 ?
DAX1 inh-1: 1; hgDAF-12 ag: 13*; SMARCA2 activ: 4; DAX1 inh-2: 1; ssDAF12 agonist: -1; hcDAF-12 act: 2

What do the screens show for `Cc1cc(C)c(NC(=O)C2CCCN2C)c(C)c1` (stereo not given)?
DAX1 inh-1: 0; hgDAF-12 ag: 2; SMARCA2 activ: 0; DAX1 inh-2: 8.0*; ssDAF12 agonist: -1; hcDAF-12 act: 1

What do the screens show for `CCOc1cc(N2CCOCC2)c(OCC)cc1NC(=O)c1ccc(C)cc1`?
DAX1 inh-1: -1; hgDAF-12 ag: -2; SMARCA2 activ: 0; DAX1 inh-2: -1; ssDAF12 agonist: -2; hcDAF-12 act: -1

Results for CCCC(=O)OCC(=O)Nc1ccc(N=Nc2ccccc2)cc1 ?
DAX1 inh-1: 3; hgDAF-12 ag: 11*; SMARCA2 activ: 2; DAX1 inh-2: 3; ssDAF12 agonist: 0; hcDAF-12 act: 5.7*

How did Cc1ccc(OCC(=O)NC(=S)Nc2ccccn2)c(Br)c1 do in these assays?
DAX1 inh-1: 0; hgDAF-12 ag: -5; SMARCA2 activ: -1; DAX1 inh-2: -2; ssDAF12 agonist: -2; hcDAF-12 act: -1

Results for CCOC(=O)N1CCC(=NNC(=O)c2ccccc2F)CC1 ?
DAX1 inh-1: 1; hgDAF-12 ag: 9; SMARCA2 activ: 11*; DAX1 inh-2: 3; ssDAF12 agonist: -1; hcDAF-12 act: 3

Results for CCCC(C)NC(=O)COC(=O)c1cccc(NS(C)(=O)=O)c1 (stereo not given) ?
DAX1 inh-1: 0; hgDAF-12 ag: 2; SMARCA2 activ: -2; DAX1 inh-2: 4.6*; ssDAF12 agonist: 0; hcDAF-12 act: -1

Screening data as filed in PubChem BioAssay.
